The source of these data is the supplement of paper PMC3545927.

The list shows a part of the results. The hit rate among all sequences tested is not known here.

This test deals with furin, P09958. Briefly: furin cleavage Z-score vs untreated control; higher = more cleavage, active = 3.5 or more, inactive = 1 or less, 8 variable residues between constant flanks. The method in brief: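 The cleavage Z-score was derived for purified furin acting on 8-mer peptides held on magnetic beads and fused to a cDNA oligonucleotide. Digests lasted 7.5, 15 or 30 min at 1:10 enzyme:substrate in 50 mM HEPES pH 7.5 with CaCl2 and NaCl. Sequencing counts of released DNA, log-transformed against furin-free reactions, were lowess-adjusted and scaled by median absolute deviation.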
Sequence of furin, P09958 (P09958 whole entry, the tested form may be a part): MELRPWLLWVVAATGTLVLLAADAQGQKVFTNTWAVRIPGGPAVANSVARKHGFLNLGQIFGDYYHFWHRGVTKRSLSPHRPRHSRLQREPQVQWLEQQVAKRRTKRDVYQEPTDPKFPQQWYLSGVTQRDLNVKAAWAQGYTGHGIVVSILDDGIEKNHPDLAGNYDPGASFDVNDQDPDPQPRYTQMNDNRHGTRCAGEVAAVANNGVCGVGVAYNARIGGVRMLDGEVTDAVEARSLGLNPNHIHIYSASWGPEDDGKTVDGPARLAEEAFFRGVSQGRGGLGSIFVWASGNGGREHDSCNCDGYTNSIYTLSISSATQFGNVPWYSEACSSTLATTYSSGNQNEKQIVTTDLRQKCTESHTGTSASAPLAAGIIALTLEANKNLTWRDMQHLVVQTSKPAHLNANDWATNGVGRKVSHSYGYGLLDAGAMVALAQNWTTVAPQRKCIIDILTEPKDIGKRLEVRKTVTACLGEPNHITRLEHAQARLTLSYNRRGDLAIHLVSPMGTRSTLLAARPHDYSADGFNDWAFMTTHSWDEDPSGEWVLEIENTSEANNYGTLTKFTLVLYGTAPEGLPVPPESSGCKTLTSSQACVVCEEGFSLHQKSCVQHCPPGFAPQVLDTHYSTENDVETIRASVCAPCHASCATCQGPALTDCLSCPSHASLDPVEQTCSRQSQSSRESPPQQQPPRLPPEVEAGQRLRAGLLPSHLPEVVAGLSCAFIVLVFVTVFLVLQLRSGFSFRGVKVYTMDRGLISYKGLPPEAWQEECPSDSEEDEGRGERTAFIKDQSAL

Take CADSVIDCNTAGNASASA [HC885]: the “furin cleavage Z-score” value is, setting by setting: (7.5 min) 0.968 (inactive); (15 min) 0.824 (inactive); (30 min) 1.02.
Take CAASGVLTTSAGNASASA [HC1511]: the “furin cleavage Z-score” value (7.5 min) is -1.03 (inactive), the “furin cleavage Z-score” value (15 min) is -0.000581 (inactive) and the “furin cleavage Z-score” value (30 min) was -0.909 (inactive).
Turning to CAMEECSQHYAGNASASA [HC1769], the “furin cleavage Z-score” value is, setting by setting: (7.5 min) 0.65 (inactive); (15 min) 1.28; (30 min) 2.12.
As for CAGVPPLRAWAGNASASA [HC1617], the “furin cleavage Z-score” value by setting is: (7.5 min) 0.794 (inactive); (15 min) 0.986 (inactive); (30 min) 0.446 (inactive).
On the same counts, the results for CAQPEYDLELAGNASASA [HC1548] are 1.74, 0.744 (inactive) and 0.874 (inactive).
Consider CARKPRDYTIAGNASASA [FS-2695], for which the “furin cleavage Z-score” value (7.5 min) was 0.48 (inactive), the “furin cleavage Z-score” value (15 min) was 0.851 (inactive) and the “furin cleavage Z-score” value (30 min) is 3.93 (active).
Turning to CARKPRDLELAGNASASA [FS-2038], the “furin cleavage Z-score” value was 8.14 (active) (7.5 min), 11 (active) (15 min) and 10.9 (active) (30 min).
As to CARKPRPLDPAGNASASA [FS-2563], the “furin cleavage Z-score” value (7.5 min) came out at 1.12, the “furin cleavage Z-score” value (15 min) was 0.612 (inactive) and the “furin cleavage Z-score” value (30 min) was 0.941 (inactive).
As for CARKSRDMEIAGNASASA [FS-2980], the “furin cleavage Z-score” value is, setting by setting: (7.5 min) 0.641 (inactive); (15 min) -0.334 (inactive); (30 min) 1.3.
As for CAVTPIDTTIAGNASASA [HC1436], the “furin cleavage Z-score” value runs as follows: (7.5 min) -0.162 (inactive); (15 min) -2.25 (inactive); (30 min) -0.263 (inactive).
CAAAVTSPLTAGNASASA [HC1058]: the “furin cleavage Z-score” value is 0.302 (inactive) (7.5 min), -1.38 (inactive) (15 min) and -0.302 (inactive) (30 min).
For the sequence CARNSTGLYHAGNASASA [HC258], the “furin cleavage Z-score” value is, setting by setting: (7.5 min) 0.587 (inactive); (15 min) -0.804 (inactive); (30 min) -0.846 (inactive).
As for CATTALVMAQAGNASASA [HC325], the “furin cleavage Z-score” value by setting is: (7.5 min) 0.431 (inactive); (15 min) -0.525 (inactive); (30 min) -0.108 (inactive).
Turning to CAMETCSQHLAGNASASA [HC1718], the “furin cleavage Z-score” value reads like this: (7.5 min) -0.505 (inactive); (15 min) 1.16; (30 min) 2.25.
As for CARLKRNIGYAGNASASA [FS-1962], the “furin cleavage Z-score” value reads like this: (7.5 min) 4.52 (active); (15 min) 7.71 (active); (30 min) 8.24 (active).
Regarding CARLKRNQEKAGNASASA [FS-2707], the “furin cleavage Z-score” value (7.5 min) was -0.221 (inactive), the “furin cleavage Z-score” value (15 min) was 0.44 (inactive) and the “furin cleavage Z-score” value (30 min) was determined as 1.38.
As to CARLRRPIGKAGNASASA [FS-3160], the “furin cleavage Z-score” value is -0.962 (inactive) (7.5 min), -0.579 (inactive) (15 min) and -1.27 (inactive) (30 min).
As to CARLGRSIDDAGNASASA [FS-2275], the “furin cleavage Z-score” value reads like this: (7.5 min) 5.11 (active); (15 min) 6.98 (active); (30 min) 5.82 (active).
CARLRKDQLKAGNASASA [FS-2432]: the “furin cleavage Z-score” value is -0.25 (inactive) (7.5 min), 0.106 (inactive) (15 min) and 1.29 (30 min).
CARLKREIEKAGNASASA [FS-2431]: the “furin cleavage Z-score” value by setting is: (7.5 min) 9.68 (active); (15 min) 9.27 (active); (30 min) 9.19 (active).
On the same counts, the results for CARLKRYHSQAGNASASA [FS-2156] are 1.21, -0.314 (inactive) and 1.6.
On the same counts, the results for CARLGRIVDRAGNASASA [FS-1737] are -0.217 (inactive), -0.37 (inactive) and 0.14 (inactive).
Take CARLKRSRLKAGNASASA [FS-1741]: the “furin cleavage Z-score” value is, setting by setting: (7.5 min) 3.6 (active); (15 min) 6.18 (active); (30 min) 7.33 (active).
On the same counts, the results for CAIVPCHRPSAGNASASA [HC2304] are 0.422 (inactive), 0.63 (inactive) and 0.055 (inactive).
Turning to CAGKSTKVPAAGNASASA [HC778], the “furin cleavage Z-score” value is 1.37 (7.5 min), 0.655 (inactive) (15 min) and -0.125 (inactive) (30 min).
Regarding CAEMTTPCSGAGNASASA [HC1966], the “furin cleavage Z-score” value (7.5 min) is -0.105 (inactive), the “furin cleavage Z-score” value (15 min) is -0.176 (inactive) and the “furin cleavage Z-score” value (30 min) is -0.555 (inactive).
On to CASSEANAEDAGNASASA [HC1365], for which the “furin cleavage Z-score” value is -1.29 (inactive) (7.5 min), -2.48 (inactive) (15 min) and -1.24 (inactive) (30 min).
CAVAGALVAFAGNASASA [HC1090]: the “furin cleavage Z-score” value is 1.08 (7.5 min), -1.61 (inactive) (15 min) and -0.599 (inactive) (30 min).
Turning to CARLTRSNSKAGNASASA [FS-1750], the “furin cleavage Z-score” value was -0.152 (inactive) (7.5 min), 1.68 (15 min) and -1.49 (inactive) (30 min).
On the same counts, the results for CARLKRFSMVAGNASASA [FS-2705] are 1.5, 0.596 (inactive) and 2.46.
On the same counts, the results for CARLKRSPDKAGNASASA [FS-2277] are 9.81 (active), 12.1 (active) and 8.68 (active).
In the case of CARSKRDGSEAGNASASA [FS-1868], the “furin cleavage Z-score” value (7.5 min) was 3.53 (active), the “furin cleavage Z-score” value (15 min) was 5.29 (active) and the “furin cleavage Z-score” value (30 min) is 5.43 (active).
Regarding CARSKKIFGSAGNASASA [FS-2405], the “furin cleavage Z-score” value runs as follows: (7.5 min) -1.12 (inactive); (15 min) -0.175 (inactive); (30 min) 0.546 (inactive).
Turning to CALATRSFGSAGNASASA [HC1334], the “furin cleavage Z-score” value by setting is: (7.5 min) -0.496 (inactive); (15 min) 0.424 (inactive); (30 min) -0.551 (inactive).
Regarding CARAGRDVGSAGNASASA [FS-1989], the “furin cleavage Z-score” value reads like this: (7.5 min) 2.62; (15 min) 3.76 (active); (30 min) 2.8.
With CAHIDLLVGSAGNASASA [HC291], the “furin cleavage Z-score” value was -0.513 (inactive) (7.5 min), -1.31 (inactive) (15 min) and -1.06 (inactive) (30 min).
Regarding CARSGRVVGSAGNASASA [FS-3235], the “furin cleavage Z-score” value was -1.67 (inactive) (7.5 min), 0.0813 (inactive) (15 min) and 0.573 (inactive) (30 min).
CARSKRDISSAGNASASA [FS-3083]: the “furin cleavage Z-score” value (7.5 min) is 9.51 (active), the “furin cleavage Z-score” value (15 min) is 11.2 (active) and the “furin cleavage Z-score” value (30 min) is 9.07 (active).
In the case of CARSKRRKYSAGNASASA [FS-2380], the “furin cleavage Z-score” value was 0.793 (inactive) (7.5 min), -0.279 (inactive) (15 min) and 0.723 (inactive) (30 min).
In the case of CARSYRGISSAGNASASA [FS-2093], the “furin cleavage Z-score” value is 1.39 (7.5 min), -0.63 (inactive) (15 min) and 0.639 (inactive) (30 min).
Turning to CARSKRDVGSAGNASASA [FS-2379], the “furin cleavage Z-score” value (7.5 min) was 11.6 (active), the “furin cleavage Z-score” value (15 min) was 11.3 (active) and the “furin cleavage Z-score” value (30 min) was 8.54 (active).
Regarding CASTPCSAFLAGNASASA [HC2547], the “furin cleavage Z-score” value was -0.397 (inactive) (7.5 min), -0.0879 (inactive) (15 min) and 0.628 (inactive) (30 min).
